# According to PubChem BioAssay AID694 (Emory University Molecular Libraries Screening Center, 2007):
# Among all 1,300 compounds or so, about 25 (2%) were called active. How the calls were made is not given here. The full list was thinned out, with actives kept by preference.
# Target: Estrogen receptor (Homo sapiens) (UniProt P03372)
# Test: blockers of coactivator recruitment to ERα – biochemical, LOPAC library, TR-FRET, primary screen (AID 694);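 further: receptor was agonist-bound with estradiol present during the assay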
# Settings: TR-FRET ERalpha-coactivator peptide binding, stronger effect = higher value
# Chain of Estrogen receptor (Homo sapiens) (P03372 whole entry, looked up): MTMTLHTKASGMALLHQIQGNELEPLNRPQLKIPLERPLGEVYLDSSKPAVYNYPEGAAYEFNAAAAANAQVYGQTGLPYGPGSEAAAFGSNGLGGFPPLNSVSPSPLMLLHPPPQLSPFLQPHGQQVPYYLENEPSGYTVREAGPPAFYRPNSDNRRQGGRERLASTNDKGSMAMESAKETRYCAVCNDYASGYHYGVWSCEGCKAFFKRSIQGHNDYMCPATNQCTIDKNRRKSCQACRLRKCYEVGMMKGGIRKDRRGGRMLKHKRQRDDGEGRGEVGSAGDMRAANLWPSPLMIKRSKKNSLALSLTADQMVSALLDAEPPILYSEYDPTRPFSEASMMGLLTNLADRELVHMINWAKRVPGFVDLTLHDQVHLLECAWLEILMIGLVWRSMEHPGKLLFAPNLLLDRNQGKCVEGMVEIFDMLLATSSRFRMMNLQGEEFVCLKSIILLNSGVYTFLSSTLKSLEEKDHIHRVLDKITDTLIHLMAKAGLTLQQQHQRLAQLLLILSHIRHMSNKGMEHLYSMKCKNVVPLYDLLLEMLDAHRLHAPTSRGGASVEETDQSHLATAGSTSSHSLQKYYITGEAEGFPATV
Compound,inhibition (at 45 µM),"inhibition (inhibition, at 15 µM)"
NCC(O)C1CCCCCCC1 (stereo not drawn),-4.78% (inactive),1.99%
Cc1cc(N)c2ccccc2[n+]1CCCCCCCCCC[n+]1c(C)cc(N)c2ccccc21,19.8% (inactive),30.1%
NCCCCNS(=O)(=O)c1cccc2c(Cl)cccc12,-24.3% (inactive),2.07%
CN(C)CCCN1c2ccccc2Sc2ccc(C(F)(F)F)cc21,1.43% (inactive),1.81%
C=CC[C@H](N)C(=O)O,-2.53% (inactive),-5.06%
NC(=O)c1cccc(N)c1,-6.67% (inactive),0.5%
CC[N+](C)(C)Cc1ccccc1Br,-6.37% (inactive),-2.6%
Cc1cc(C)c(NC(=O)C[C@H](CC(=O)O)c2cccc3ccccc23)c(C(=O)N2CCC3(CCCC3)CC2)c1,4.81% (active),53%
O=c1[nH]cnc2[nH]ncc12,-22.8% (inactive),-0.71%
COc1cc(/C=C(\C#N)C(=O)c2ccc(O)c(O)c2)cc(I)c1O,28.7% (inactive),13.7%
Nc1nc(Cl)nc2c1ncn2[C@@H]1O[C@H](COP(=O)(O)OP(=O)(O)OP(=O)(O)O)[C@H](O)C1O (stereo partly drawn),-8.59% (inactive),-0.94%
C=CCN1CCc2c(cc(O)c(O)c2Cl)C(c2ccccc2)C1 (stereo not drawn),-1.29% (inactive),-1.34%
CCCCCCCCCCCCCCCC(=O)OC(CC(=O)O)C[N+](C)(C)C (stereo not drawn),12.7% (inactive),4.2%
CCCn1c(=O)c2[nH]c(-c3ccc(OCC(=O)Nc4ccc(C#N)cc4)cc3)nc2n(CCC)c1=O,46.8% (inactive),8.2%
OC(CN1CCN(c2cccc(Cl)c2)CC1)C(c1ccccc1)c1ccccc1 (stereo not drawn),3.01% (inactive),4.55%
COc1cc2c(CCNC(C)=O)c[nH]c2cc1O,-5.77% (inactive),-3%
CC1=C(CC(=O)O)c2cc(F)ccc2/C1=C\c1ccc(S(C)(=O)=O)cc1,2.44% (inactive),2.34%
O=[N+]([O-])c1cccc2c(Br)[nH]nc12,-0.31% (inactive),-5.48%
O=C(O)CNC(=O)C(CS)Cc1ccccc1 (stereo not drawn),-3.83% (active),50.5%
CC[N+](CC)(CC)CC(=O)Nc1c(C)cccc1C,-2.22% (inactive),1.79%
CCNC(=O)C1OC(n2cnc3c(NCc4ccccc4)ncnc32)C(O)C1O (stereo not drawn),-1.65% (inactive),1.9%
C=CCN1CCc2c(cc(O)c(O)c2Br)[C@@H](c2ccccc2)C1,2.69% (inactive),6.75%
COc1ccc2[nH]c(I)c(CCNC(C)=O)c2c1,-2.05% (inactive),-4.11%
Oc1cc(O)cc(/C=C/c2ccc(O)c(O)c2)c1,70.5% (inactive),32.3%
